From PubChem BioAssay (NCI)
Several values for one entry are separate records, joined by “and”; a condition that tells them apart may be missing. Equal values may be shown once. This is part of a sample that, as a whole, favours compounds with a hit. Of some 79,000 tested, about 15% had one in any assay. A structure can be active in one record and inactive in another. Activity calls are given as the source filed them. Cut-off read from the data, not from the text of the source: active = growth inhibition above about 70%; inactive = the rest.

Experiments:
[1] = NCI Yeast Anticancer Drug Screen. Data for the rad50 strain (AID 155);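 note: 0% = growth of vehicle-only cultures of the same strain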; settings: S. cerevisiae rad50 strain growth inhibition, stronger effect = higher value
Outline: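 Yeast carrying a defined DNA repair defect were exposed to test compounds, and growth was compared with vehicle-treated controls to give percent inhibition.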

[2] = NCI Yeast Anticancer Drug Screen. Data for the mec2-1 strain (AID 157); settings: S. cerevisiae mec2-1 strain, stronger effect = higher value
Outline: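 Cells of the genetically defined mec2-1 yeast strain are incubated with test compound. Inhibition of growth is calculated against vehicle-treated controls.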

[3] = NCI Yeast Anticancer Drug Screen. Data for the sgs1 mgt1 strain (AID 161);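 note: 0% = growth of cultures given vehicle only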; settings: S. cerevisiae sgs1 mgt1 strain, stronger effect = higher value
Outline: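 Test agents were incubated with a DNA-repair-mutant yeast strain. Growth was then read and compared against vehicle-treated controls.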

[4] = NCI Yeast Anticancer Drug Screen. Data for the cln2 rad14 strain (AID 165);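 note: 0% = growth equal to vehicle treated cultures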; settings: S. cerevisiae cln2 rad14 strain, stronger effect = higher value
Outline: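 The screen exposed genetically defined yeast (cln2 rad14) to test compounds and scored growth inhibition relative to vehicle-treated controls.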

[5] = NCI Yeast Anticancer Drug Screen. Data for the bub3 strain (AID 167); settings: S. cerevisiae bub3 mutant strain, stronger effect = higher value
Outline: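 Compounds were applied to a genetically altered yeast strain carrying a cell-cycle control defect. Growth inhibition was scored against vehicle-treated controls.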

[6] = NCI Yeast Anticancer Drug Screen. Data for the mlh1 rad18 strain (AID 175); settings: S. cerevisiae mlh1 rad18 strain growth inhibition, stronger effect = higher value
Outline: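 Compound-treated yeast growth, normalised to vehicle controls. Strain bears defined DNA repair mutations.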

[7] = at 5.0 µM (retest, dose inferred, filed as 0.5)
[8] = at 50.0 µM (retest, dose inferred, filed as 5.0)

SMILES	growth inhibition [1, 7]	growth inhibition [1, 8]	growth inhibition ([1]; at 50.0 µM)	growth inhibition [2, 7]	growth inhibition [2, 8]	growth inhibition ([2]; at 50.0 µM)	growth inhibition [3, 7]	growth inhibition [3, 8]	growth inhibition ([3]; at 50.0 µM)	growth inhibition [4, 7]	growth inhibition [4, 8]	growth inhibition ([4]; at 50.0 µM)	growth inhibition [5, 7]	growth inhibition [5, 8]	growth inhibition ([5]; at 50.0 µM)	growth inhibition [6, 7]	growth inhibition [6, 8]	growth inhibition ([6]; at 50.0 µM)
Cc1cc(N(CCCl)CCCl)ccc1CN1CCCN(Cc2ccc(N(CCCl)CCCl)cc2C)C1c1cccc(F)c1	6% (inactive)	97% (active)	40.8% (inactive)	-27% (inactive)	99% (active)	18% (inactive)	1% (inactive)	98% (active)	80.5% (active)	2% (inactive)	97% (active)	-0.15% (inactive)	3% (inactive)	98% (active)	2.15% (inactive)	8% (inactive)	95% (active)	76.5% (active)
O=[N+]([O-])C(Br)(Br)CCC(Br)(Br)[N+](=O)[O-]	99% (active)	99% (active)	99.5% (active)	99% (active)	100% (active)	99.8% (active)	99% (active)	99% (active)	52.4% (inactive)	100% (active)	99% (active)	81.3% (active)	100% (active)	100% (active)	99.7% (active)	99% (active)	99% (active)	99.5% (active)
CC(Cl)CNC(C)C (centres undefined)	-156% (inactive)	-171% (inactive)	4.95% (inactive)	-50% (inactive)	-57% (inactive)	-9.4% (inactive)	-64% (inactive)	-67% (inactive)	3.25% (inactive)	-54% (inactive)	-67% (inactive)	24.5% (inactive)	-67% (inactive)	-80% (inactive)	-7.95% (inactive)	-137% (inactive)	-120% (inactive)	6.1% (inactive)
ClC1=NSSC1(Cl)Cl	16% (inactive)	96% (active)	90.4% (active)	16% (inactive)	99% (active)	92.5% (active)	18% (inactive)	99% (active)	91.2% (active)	20% (inactive)	78% (active)	87.7% (active)	21% (inactive)	99% (active)	90.3% (active)	17% (inactive)	90% (active)	92.2% (active)
O=[N+]([O-])c1ccc(O)c(CCl)c1	6% (inactive)	41% (inactive)	16.5% (inactive)	-1% (inactive)	22% (inactive)	1.6% (inactive)	0% (inactive)	36% (inactive)	20.9% (inactive)	0% (inactive)	5% (inactive)	-4.15% (inactive)	3% (inactive)	18% (inactive)	8.65% (inactive)	4% (inactive)	59% (inactive)	76.2% (active)
CC1=[N+](Cc2cc(C)cc(C)c2O)CCCC1	-5% (inactive)	4% (inactive)	-5.5% (inactive)	-8% (inactive)	-9% (inactive)	-7.45% (inactive)	-5% (inactive)	-57% (inactive)	41.2% (inactive)	-2% (inactive)	-4% (inactive)	-3% (inactive)	-8% (inactive)	-1% (inactive)	1.2% (inactive)	-13% (inactive)	-8% (inactive)	-24.7% (inactive)
O=S(=O)([O-])[O-].[OH3+].[OH3+].[OH3+].[Ru+2].c1ccccc1	-39% (inactive)	-9% (inactive)	88.8% (active)	-1% (inactive)	-2% (inactive)	92.2% (active)	-15% (inactive)	20% (inactive)	90.5% (active)	-9% (inactive)	15% (inactive)	89.6% (active)	-11% (inactive)	42% (inactive)	90.7% (active)	-38% (inactive)	30% (inactive)	87.5% (active)
O=C1C=CC(=O)c2c(O)ccc(O)c21	99% (active) and 16% (inactive)	17% (inactive) and 93% (active)	89.1% (active) and 64% (inactive)	99% (active) and -14% (inactive)	14% (inactive) and 95% (active)	91.5% (active) and 68.8% (inactive)	97% (active) and -5% (inactive)	19% (inactive) and 95% (active)	91% (active) and 80.3% (active)	98% (active) and 20% (inactive)	16% (inactive) and 93% (active)	88.8% (active) and 77.7% (active)	99% (active) and 11% (inactive)	80% (active) and 93% (active)	89.6% (active) and 79.1% (active)	99% (active) and -4% (inactive)	21% (inactive) and 92% (active)	88.4% (active)
CCC[As](CCC)SC1CCC2(C)C(=CCC3C4CCC(=O)C4(C)CCC32)C1 (centres undefined)	17% (inactive)	98% (active)	49.5% (inactive)	9% (inactive)	87% (active)	3.1% (inactive)	19% (inactive)	84% (active)	82% (active)	-3% (inactive)	89% (active)	34.8% (inactive)	0% (inactive)	77% (active)	17.4% (inactive)	11% (inactive)	97% (active)	88.5% (active)
N#C[S-].[Nd+3].c1cnc2c(c1)ccc1cccnc12.c1cnc2c(c1)ccc1cccnc12.c1cnc2c(c1)ccc1cccnc12	91% (active)	99% (active)	93% (active)	98% (active)	100% (active)	94.8% (active)	98% (active)	99% (active)	94.2% (active)	93% (active)	98% (active)	93.7% (active)	98% (active)	99% (active)	93.2% (active)	98% (active)	99% (active)	92.8% (active)
C1CC[CH]([Sn]([CH]2CCCCC2)[CH]2CCCCC2)CC1.C1CC[CH]([Sn]([CH]2CCCCC2)[CH]2CCCCC2)CC1	2% (inactive)	34% (inactive)	31.5% (inactive)	0% (inactive)	34% (inactive)	63.3% (inactive)	4% (inactive)	17% (inactive)	75.7% (active)	3% (inactive)	-9% (inactive)	-30.2% (inactive)	3% (inactive)	-2% (inactive)	9.5% (inactive)	0% (inactive)	4% (inactive)	87.9% (active)
C/C(=N\NS(=O)(=O)c1ccc(C)cc1)C(CN1CCOCC1)C(c1ccccc1)c1c(O)c2ccccc2oc1=O (centres undefined)	15% (inactive)	15% (inactive)	88.5% (active)	4% (inactive)	4% (inactive)	85.8% (active)	15% (inactive)	15% (inactive)	87.4% (active)	5% (inactive)	5% (inactive)	89.2% (active)	3% (inactive)	3% (inactive)	83.7% (active)	9% (inactive)	9% (inactive)	87.6% (active)
O=C1C(F)=C(N2CC2)C(=O)C(F)=C1N1CC1	99% (active)	99% (active)	91.7% (active)	100% (active)	99% (active)	94% (active)	100% (active)	99% (active)	91% (active)	100% (active)	99% (active)	91.5% (active)	98% (active)	99% (active)	92.8% (active)	99% (active)	99% (active)	91.5% (active)
CCC1(O)CC(OC2CC(N(C)C)C(OC3CC4OC5CC(=O)C(C)OC5OC4C(C)O3)C(C)O2)c2c(cc3c(c2O)C(=O)c2c(O)ccc(O)c2C3=O)C1C(=O)OC (centres undefined)	88% (active) and 93% (active)	97% (active) and 98% (active)	89.9% (active) and 87.5% (active) and 91.9% (active)	71% (active) and 96% (active) and 95% (active)	98% (active)	90% (active) and 89.7% (active) and 92% (active)	89% (active) and 79% (active) and 93% (active)	98% (active) and 97% (active)	91% (active) and 90% (active)	73% (active) and 85% (active) and 86% (active)	96% (active) and 97% (active)	88% (active) and 87.9% (active) and 91.4% (active)	93% (active) and 92% (active)	98% (active) and 97% (active)	88.6% (active) and 87.2% (active) and 84.8% (active)	92% (active) and 96% (active) and 94% (active)	97% (active) and 96% (active) and 98% (active)	89.8% (active) and 86% (active) and 89.9% (active)
COc1cc(C(c2c(O)c3ccccc3oc2=O)c2c(O)c3ccccc3oc2=O)cc(OC)c1O	4% (inactive)	20% (inactive)	75% (active)	-2% (inactive)	19% (inactive)	44.3% (inactive)	-2% (inactive)	12% (inactive)	54.7% (inactive)	0% (inactive)	0% (inactive)	70.8% (active)	-5% (inactive)	-10% (inactive)	50% (inactive)	-7% (inactive)	2% (inactive)	90.6% (active)
C[As](c1ccc(Br)cc1)c1ccc(Br)cc1	-4% (inactive)	1% (inactive)	3.6% (inactive)	-2% (inactive)	20% (inactive)	25.8% (inactive)	7% (inactive)	46% (inactive)	75.5% (active)	-5% (inactive)	-18% (inactive)	52.1% (inactive)	2% (inactive)	44% (inactive)	-14.2% (inactive)	6% (inactive)	22% (inactive)	53% (inactive)
O=C(O)c1cc[c]([Hg])cc1	-1% (inactive)	5% (inactive)	38.4% (inactive)	-2% (inactive)	3% (inactive)	25.6% (inactive)	1% (inactive)	5% (inactive)	36% (inactive)	-3% (inactive)	-4% (inactive)	2.65% (inactive)	0% (inactive)	-7% (inactive)	-5.4% (inactive)	1% (inactive)	3% (inactive)	38.2% (inactive)
Cc1c([C@H](C)[C@@H]2NC[C@@H](C)C[C@H]2O)ccc2c1C[C@H]1[C@H]2CC=C2C[C@@H](O)CC[C@@]21C	10% (inactive) and -5% (inactive)	71% (active) and 36% (inactive)	84.3% (active) and 88.5% (active)	-1% (inactive)	52% (inactive) and 0% (inactive)	75.2% (active) and 79.2% (active)	7% (inactive) and -12% (inactive)	85% (active) and 6% (inactive)	76.8% (active) and 86.2% (active)	-6% (inactive) and -7% (inactive)	58% (inactive) and 8% (inactive)	77.3% (active) and 82.8% (active)	11% (inactive) and -18% (inactive)	74% (active) and 1% (inactive)	86.2% (active) and 19.4% (inactive)	2% (inactive) and 0% (inactive)	59% (inactive) and 40% (inactive)	85% (active) and 87.5% (active)
